# This is a sample that favours compounds with a hit; in the whole collection about 3.2% have one here.
# TRb SRC2 PPI: inhibitors of human thyroid hormone receptor beta-SRC2 interaction; AID 1469; Potency, µM (series often up to 106 µM), hits mostly inhibitors; TRbeta-SRC2 peptide binding, fluorescence polarization; receptor liganded with 1 µM T3; hit rate 0.065% among 280,000; P10828; further: nearly all actives have a fitted effect of over 50% in size
#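 Fluorescence polarization of 20 nM Texas Red SRC2 peptide with 0.6 uM human TRb ligand-binding domain, in Tris buffer with 1uM T3 and 5% DMSO. Incubated 5 hr ambient; normalized to unbound and bound controls.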
# Tau fluor cs: counter-screen for tau fibril formation inhibitors; Potency, µM (top dose mostly 57.7 µM); tau K18 P301L Alexa594 fluorescence, heparin fibrillization; AID 1463; hit rate 0.93% among 280,000; further: nearly all actives have a fitted effect of over 55% in size
#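 Human K18 P301L tau (15 uM unlabeled plus 0.24 uM Alexa 594-labeled, final) in 100 mM sodium acetate pH 7 was mixed with compound and 20 uM heparin and incubated 6 hr at 37 C.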
# TexasRed fluor: counter-screen for TRb-SRC2 inhibitors: fluorescence interference; hit rate 0.29% among 280,000; AID 1479; Potency, µM (series often up to 106 µM); TRb/SRC2 Texas Red total fluorescence interference; active means well fitted curve in either direction with a large enough effect; inconclusive means small, poorly fitted or top-dose-only effect
#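 Human TRβ ligand-binding domain (0.6 uM) and Texas Red SRC2 peptide (20 nM) in Tris buffer with 1 uM T3 and 5% DMSO were incubated with pinned compound for 5 hr at ambient temperature. Total fluorescence was computed as S + 2P (555/632 nm).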
# RGS12 GoLoco inh: inhibitors of human Gai1-RGS12 GoLoco interaction (red fluorophore) | Potency, µM (doses to about 61.6 µM), most hits filed as inhibitors | hit rate 0.44% among 230,000 | Gai1:RGS12 GoLoco peptide FP, rhodamine, 10 min | P63096; active means well fitted inhibition curve with a large enough effect, not every such curve was filed as active; inactive means no such curve, though single readings can be large or run the other way; further: nearly all actives have a fitted effect of over 30% in size
# Target sequence (P63096 whole entry, looked up): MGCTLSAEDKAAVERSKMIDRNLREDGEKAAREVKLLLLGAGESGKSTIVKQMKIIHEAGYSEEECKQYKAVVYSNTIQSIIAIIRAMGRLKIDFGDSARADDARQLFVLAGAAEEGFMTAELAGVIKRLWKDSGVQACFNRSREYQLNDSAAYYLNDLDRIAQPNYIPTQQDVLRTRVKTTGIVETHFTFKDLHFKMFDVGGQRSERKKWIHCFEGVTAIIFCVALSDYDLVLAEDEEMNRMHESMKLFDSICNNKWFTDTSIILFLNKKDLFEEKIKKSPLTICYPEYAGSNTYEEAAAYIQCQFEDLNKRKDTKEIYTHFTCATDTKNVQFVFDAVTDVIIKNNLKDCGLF
# Tau FP inhib: tau fibrillization inhibition (FP). Potency, µM (titrated, usually from 57.7 µM), actives largely listed as inhibitors. AID 1468. K18 P301L tau heparin fibrillization, Alexa594 FP, 6 h. hit rate 0.39% among 280,000; further: nearly all actives have a fitted effect of over 55% in size
# Target sequence (P10636 561-689 P618L limits assumed): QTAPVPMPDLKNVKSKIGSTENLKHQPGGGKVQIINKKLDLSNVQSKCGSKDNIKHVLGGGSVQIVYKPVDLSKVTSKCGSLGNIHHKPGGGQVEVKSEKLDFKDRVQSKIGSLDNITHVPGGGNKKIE
#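 Human K18 P301L fragment (15 uM unlabeled plus 0.24 uM Alexa 594-labeled) in 100 mM sodium acetate pH 7 with compound, aggregation induced by 20 uM heparin for 6 hr at 37 C. ThT (30 uM) added for 1 hr, then Alexa 594 FP read.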
# Tau ThT inhib: tau fibrillization inhibition (ThT binding); P10636; recombinant tau K18 P301L, heparin-induced fibrillization, ThT fluorescence; Potency, µM (titrated, usually from 57.4 µM), usual class: inhibitors; hit rate 2.1% among 270,000; AID 1460; further: nearly all actives have a fitted effect of over 55% in size
#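 ThT emission at 510 nm, taken 1 hr after adding 30 uM dye, quantifies aggregates formed when 20 uM heparin acts on human tau K18 P301L for 6 hr at 37 C.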
# Hits are given with their value; – = inactive; ? = inconclusive; · = no result shown; [ ] = dose if it differs, or a comment. Unless noted, the call rests on the fitted dose curve; in most records, active means well fitted curve in the direction sought with a large enough effect; inconclusive means small, poorly fitted or top-dose-only effect, or another doubt; inactive means no such curve, though single readings can be large; an effect the other way counts as inactive or inconclusive.
SMILES,TRb SRC2 PPI,Tau fluor cs,TexasRed fluor,RGS12 GoLoco inh,Tau FP inhib,Tau ThT inhib
CC1C/C(=C/c2ccccn2)C(=O)/C(=C/c2ccccn2)C1 (stereo not drawn),–,–,–,–,8.9µM,10µM
C[Si](C)(Cl)[Si](C)(C)Cl,–,·,–,·,·,·
O=C1C(Cl)=C(N2CCC(C(=O)O)CC2)C(=O)c2ccccc21,?,10µM[quencher],–,–,11µM,4.5µM
O=C(COc1ccccc1[N+](=O)[O-])N/N=C/c1ccc(O)c([N+](=O)[O-])c1,–,–,–,–,–,?
CO[C@H]1COC(=O)C/C=C\[C@@H](C)[C@H](OC)COC(=O)[C@H]2CCCN2C(=O)C/C=C\[C@@H]1C,–[11.2 µM],–[11.6 µM],–[11.2 µM],·,–[11.6 µM],–[11.5 µM]
COc1ccc(-c2cc(-c3ccccc3O)[nH]n2)cc1,–,–,–,·,–,–
CC1(C)c2ccccc2N2CCC(=O)NC21/C=C/c1ccco1 (stereo not drawn),?,–,44.7µM[fluorescent],–,–,?
Cc1ccc(Cl)cc1NC(=O)CSC(N)=O,–,–,–,–,?,32µM
CCOc1cc(Br)cc(C2NC(=O)c3c(sc4c3CCN(C)C4)N2)c1O (stereo not drawn),–,–,–,·,–,15.8µM
Cc1cccc(NC(=O)c2sc3nc4c(c(-c5cccs5)c3c2N)CN(C)CC4)c1,–,28µM[quencher],–,–,?,16µM
CCOC(=O)c1ccccc1NC(=O)N1CCOc2ccc(Cl)cc21,–,3.16µM[quencher],4.47µM[quencher],·,–,–
Cc1c(-c2ccccc2)oc2nc3c(c(=O)n(C)c(=O)n3C)n12,–,–,–,–,–,–
CCOc1ccccc1Nc1cc(-c2ccccc2)nc(C)n1,–,–,–,·,–,–
CC(C)=CCCC1=CC[C@H](C(=O)O)[C@H](C(=O)O)C1,–,–,–,–,–,–
Cc1ccc(CNc2ccc(O)cc2)cc1,28µM,?,–,18µM,8.9µM,3.5µM
COc1ccc(N2CCC(CNC(=S)Nc3cccc(OC)c3)C2)cc1 (stereo not drawn),–,11µM[quencher],–,–,–,?
O=C(O)C1Nc2c(C(=O)N3CCOCC3)cccc2C2C=CCC12 (stereo not drawn),–,?,–,–,?,14.1µM
Cn1c(CN2CCOCC2)nc2cc(NC(=O)c3ccccc3[N+](=O)[O-])ccc21,–,–,100µM[quencher],·,–,–
O=C1/C(=C/c2cccs2)SC(=S)N1NS(=O)(=O)c1ccccc1,–,–,–,–,–,18µM
C=CC[n+]1c(-c2ccc(Cl)cc2Cl)csc1Nc1ccc(NC(C)=O)cc1,–,25.1µM[quencher],–,–,?,?
COc1cccc(-c2nc(Oc3cccc(C)c3C)c3ccccc3n2)c1O,–,–,–,–,–,–
Cc1cccc(C(=O)Nc2c(C(=O)NCc3ccc(Cl)cc3)sc3nc(C)cc(C)c23)c1,–,–,–,·,–,–
COC(=O)C/C=C\[C@@H](C)[C@@H](/C=N\O[C@@H]1O[C@H](COC(C)=O)[C@@H](OC(C)=O)[C@H](OC(C)=O)[C@H]1OC(C)=O)NS(=O)(=O)c1ccc(C)cc1,–[11.2 µM],–[11.6 µM],–[11.2 µM],·,–[11.6 µM],–[11.5 µM]
COc1ccccc1Cn1c(CNS(=O)(=O)c2ccc3c(c2)CCCC3)nc2cccnc21,–,–,–,·,–,–
CC(=O)N1/C(=C/c2ccc(N(C)C)cc2)C(=O)c2ccccc21,–,10µM[quencher],–,–,–,10µM
CCOC(=O)c1sc(NC(=O)Nc2cccc(Cl)c2)cc1C,–,3.5µM[quencher],–,–,?,–
O=S(=O)(Nc1cccc(-c2ccc(N3CCCCC3)nn2)c1)c1cccs1,–,–,–,·,–,–

# High-throughput results (PubChem BioAssay)
